In ChEMBL document CHEMBL4513146, “CO-ADD screening of Karazin Kharkiv National University (Ukraine) compounds”:
Measured potencies and affinities stand elsewhere.

Columns and labels:
Staphylococcus aureus = conditions: Concentration 32 ug.mL-1;; ASSAY_TEST Inhibition of Bacterial Growth; detection method Absorption (OD600); MEDIA CAMHB; plate type 384well; NBS; CORNING #3640; time 18 hr
Escherichia coli = conditions: Concentration 32 ug.mL-1;; ASSAY_TEST Inhibition of Bacterial Growth; detection method Absorption (OD600); MEDIA CAMHB; plate type 384well; NBS; CORNING #3640; time 18 hr

Row | SMILES | Inhibition (Staphylococcus aureus) | Inhibition (Escherichia coli)
1 | O=C(CSc1nc2ccccc2n2cnnc12)Nc1cc(C(F)(F)F)ccc1Cl | 6.84% | -4.72%
2 | Cc1cc2nn(CC(=O)Nc3cc(F)ccc3F)c(=O)n2c(Nc2ccc(F)c(C)c2)n1 | -14.31% | 0.42%
3 | COC(=O)c1sccc1NC(=O)Cn1nc2c(Oc3ccccc3)nc3ccccc3n2c1=O | 9.09% | 0.17%
4 | COc1ccc(-c2cc3c4nnc(SCC(=O)Nc5ccc(C)cc5Cl)n4ccn3n2)cc1 | 2.3% | -3.13%
5 | COc1cccc(-n2ccn3c(SCC(=O)c4ccc(Br)cc4)nnc3c2=O)c1 | 12.63% | 0.58%
6 | CN(C(=O)Cn1nc2n(Cc3cccs3)c(=O)c3sccc3n2c1=O)c1ccccc1 | -14.76% | -16.81%
7 | COc1cc(NC(=O)Cn2nc3ccc(SCc4ccc(Cl)cc4)nn3c2=O)cc(OC)c1 | -3.52% | -10.62%
8 | COc1ccc(NC(=O)c2ccc3nn(CC(=O)Nc4cccc(OC)c4)c(=O)n3c2)cc1 | 15.63% | 0.97%
9 | CCOc1ccc(C(=O)Cn2nc3n(Cc4ccccc4OC)c(=O)c4sccc4n3c2=O)cc1 | -7.18% | -6.25%
10 | COc1cc(OC)c(NC(=O)Cn2nc3c(Sc4cccc(C)c4)nccn3c2=O)cc1Cl | 10.36% | -1.94%
11 | CCc1ccc(N(Cc2ccccc2F)S(=O)(=O)c2cccn3c(CC)nnc23)cc1 | -9.17% | 1.03%
12 | CCc1nnc2c(SCC(=O)Nc3ccc4c(c3)OCCO4)nc3ccccc3n12 | -7.96% | 3.84%
